Data from paper PMC5540273 (PLoS ONE, 2017).

Legend:
Conditions in all cases: concentration: 1 μM, replicates: in singlicate; n = 1
PCTK2 = tested on: T1, PCTK2
T1 construct: gene CDK17

PCTK3 = tested on: T2, PCTK3
T2 construct: gene CDK18

PDGFRA = tested on: PDGFRA
PDGFRB = tested on: PDGFRB
PDPK1 = tested on: PDPK1
PFTAIRE2 = tested on: PFTAIRE2
PFTK1 = tested on: T3, PFTK1
T3 construct: gene CDK14

PHKG1 = tested on: PHKG1
PHKG2 = tested on: PHKG2
PIK3C2B = tested on: PIK3C2B
PIK3C2G = tested on: PIK3C2G
PIK3CA = tested on: PIK3CA
PIK3CB = tested on: PIK3CB
PIK3CD = tested on: PIK3CD
PIK3CG = tested on: PIK3CG
PIK4CB = tested on: T4, PIK4CB
T4 construct: gene PI4KB

PIKFYVE = tested on: PIKFYVE
PIM1 = tested on: PIM1
PIM2 = tested on: PIM2
PIM3 = tested on: PIM3
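Further: KINOMEscan kinase panel screen.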

Compound	%Inh (PCTK2)	%Inh (PCTK3)	%Inh (PDGFRA)	%Inh (PDGFRB)	%Inh (PDPK1)	%Inh (PFTAIRE2)	%Inh (PFTK1)	%Inh (PHKG1)	%Inh (PHKG2)	%Inh (PIK3C2B)	%Inh (PIK3C2G)	%Inh (PIK3CA)	%Inh (PIK3CB)	%Inh (PIK3CD)	%Inh (PIK3CG)	%Inh (PIK4CB)	%Inh (PIKFYVE)	%Inh (PIM1)	%Inh (PIM2)	%Inh (PIM3)
O=c1[nH]cc(-c2ccc(N3CCOCC3)cc2)c2sc(-c3cn[nH]c3)cc12 [GSK2276055]	28%	15%	32%	63%	0%	34%	42%	0%	6%	9%	0%	21%	11%	3%	21%	8%	31%	77%	51%	67%
O=C(Nc1ccccc1F)NC1CCN(c2ccnc(Nc3ccc(F)cc3)n2)CC1 [GSK1379800]	0%	0%	0%	11%	0%	5%	15%	0%	0%	0%	0%	1%	0%	0%	3%	0%	0%	0%	0%	0%
COc1cc(Nc2nccc(-c3c(-c4cccc(NC(=O)c5c(F)cccc5F)c4)nn4ncccc34)n2)cc(OC)c1OC [GSK327238]	0%	5%	90.2%	100%	16%	4%	5%	0%	3%	0%	0%	2%	3%	0%	6%	0%	0%	0%	0%	0%
CN(C)S(=O)(=O)c1cc(-c2ccc3nccc(-c4cccc(S(N)(=O)=O)c4)c3c2)cnc1N [GSK1669921]	0%	0%	0%	16%	9%	31%	17%	0%	8%	95.5%	96%	100%	96.6%	98.8%	99.9%	96.5%	96.6%	19%	0%	12%
COc1cc2c(cc1OCCN1CCNCC1)ncc1c3ccc(C#N)cc3[nH]c21	9%	0%	96.4%	89%	9%	53%	9%	98.7%	99.3%	0%	0%	8%	0%	3%	31%	33%	14%	10%	92.2%	52%
Cl.Cl.NCC(NCc1ccc(-c2ccnc3[nH]ccc23)s1)c1ccccc1 (stereo not shown) [GSK1321565]	0%	0%	5%	44%	0%	4%	1%	19%	13%	0%	0%	0%	19%	2%	21%	4%	3%	17%	0%	0%
Cc1ccc(S(=O)(=O)Nc2ccc(Nc3nccc(Nc4cccc5[nH]ncc45)n3)cc2)cc1 [GSK581271]	0%	12%	0%	73%	0%	12%	10%	0%	0%	0%	0%	0%	0%	0%	5%	77%	0%	11%	0%	0%
Cc1cccc(NC(=O)Nc2ccc(Oc3ncnc4ccn(C)c34)cc2)c1	0%	0%	99.7%	100%	0%	0%	0%	0%	0%	0%	0%	0%	0%	0%	0%	0%	40%	0%	0%	0%
